Results with a measured potency or affinity are listed apart. Values without a mark were called inactive.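 Rule for the calls: active = ATP signal reduced by compound, with fitted active dose under ten times the top valid tested dose; inactive = the rest, compounds that increase ATP levels included.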

The assay is described as follows: cellular ATP toxicity in rat beta cells – cell-based, CellTiter-Glo luminescence, INS-1E, dry powder, cytotoxicity control for beta-cell cytokine protection project, dose response (AID 488864). The settings on record: INS-1E rat beta cells, 48 h, no cytokines; series mostly up to 26 µM; activity change, negative = ATP decrease: at the top concentration. A general note: ATP-based viability assays read luminescence as a measure of living cells.
Regarding `COc1ccc(S(=O)(=O)N(C)C[C@@H]2Oc3c(NS(=O)(=O)c4cn(C)cn4)cccc3C(=O)N([C@@H](C)CO)C[C@H]2C)cc1`, the “activity change, negative = ATP decrease” value is -1.6%. Then `COc1ccc(S(=O)(=O)N(C)C[C@@H]2Oc3c(NC(=O)Nc4cccc5ccccc45)cccc3C(=O)N([C@@H](C)CO)C[C@H]2C)cc1OC`, with 1.83%; and `COc1ccc(S(=O)(=O)N(C)C[C@@H]2Oc3c(NC(=O)Nc4cccc5ccccc45)cccc3C(=O)N([C@H](C)CO)C[C@@H]2C)cc1`, with 1.09%; and `C[C@@H]1CN([C@@H](C)CO)C(=O)c2cccc(NC(=O)Nc3cccc4ccccc34)c2O[C@H]1CN(C)S(C)(=O)=O`, with 1.3%.

With `C[C@@H]1CN([C@@H](C)CO)C(=O)c2cccc(NC(=O)Nc3cccc4ccccc34)c2O[C@H]1CN(C)S(=O)(=O)c1ccc2c(n1)N(C)CCO2`, the “activity change, negative = ATP decrease” value was 11.8%.

Take `COc1ccc(S(=O)(=O)N(C)C[C@@H]2Oc3c(NC(=O)Nc4cccc5ccccc45)cccc3C(=O)N([C@@H](C)CO)C[C@@H]2C)cc1`: the “activity change, negative = ATP decrease” value was 3.54%. The same measure for `COc1ccc(S(=O)(=O)N(C)C[C@@H]2Oc3c(NC(=O)c4cnccn4)cccc3C(=O)N([C@@H](C)CO)C[C@H]2C)cc1`: -2.23%; for `COc1ccc(S(=O)(=O)N(C)C[C@@H]2Oc3c(NC(=O)C4CCCCC4)cccc3C(=O)N([C@@H](C)CO)C[C@H]2C)cc1`: 6.29%. Then `C[C@@H]1CN([C@@H](C)CO)C(=O)c2cccc(NC(=O)Nc3cccc4ccccc34)c2O[C@H]1CN(C)S(=O)(=O)c1cccc(F)c1`, with 5%; and `COc1ccc(S(=O)(=O)N(C)C[C@@H]2Oc3c(NC(=O)c4ccc(-c5nccs5)cc4)cccc3C(=O)N([C@@H](C)CO)C[C@H]2C)cc1`, with -1.51%; and `C[C@H]1CN([C@@H](C)CO)C(=O)c2cccc(NC(=O)NC3CCCCC3)c2O[C@@H]1CN(C)S(C)(=O)=O`, with -1.82%. The same measure for `COc1ccc(S(=O)(=O)N(C)C[C@@H]2Oc3c(NS(C)(=O)=O)cccc3C(=O)N([C@@H](C)CO)C[C@H]2C)cc1`: 4.08%; for `COc1ccc(S(=O)(=O)N(C)C[C@@H]2Oc3c(NS(=O)(=O)c4ccccc4)cccc3C(=O)N([C@@H](C)CO)C[C@H]2C)cc1`: 5.7%. Consider `COc1cccc(S(=O)(=O)N(C)C[C@@H]2Oc3c(NC(=O)Nc4cccc5ccccc45)cccc3C(=O)N([C@@H](C)CO)C[C@H]2C)c1`, for which the “activity change, negative = ATP decrease” value was 3.81%.

On to `C[C@@H]1CN([C@@H](C)CO)C(=O)c2cccc(NC(=O)Nc3ccccc3)c2O[C@H]1CN(C)S(=O)(=O)c1ccc(Cl)cc1`, for which the “activity change, negative = ATP decrease” value was 3.91%.

As to `COc1ccc(S(=O)(=O)N(C)C[C@@H]2Oc3c(NC(=O)C4CCOCC4)cccc3C(=O)N([C@@H](C)CO)C[C@H]2C)cc1`, the “activity change, negative = ATP decrease” value is -5.52% [at 23.5 µM]. `COc1ccc(NC(=O)N(C)C[C@@H]2Oc3c(NC(=O)Nc4cccc5ccccc45)cccc3C(=O)N([C@@H](C)CO)C[C@H]2C)cc1`: the “activity change, negative = ATP decrease” value is 5.19%. Turning to `C[C@@H]1CN([C@H](C)CO)C(=O)c2cccc(NC(=O)Nc3ccccc3)c2O[C@H]1CN(C)S(=O)(=O)c1ccc(Cl)cc1`, the “activity change, negative = ATP decrease” value is 7.7%. In the case of `COc1ccc(S(=O)(=O)N(C)C[C@@H]2Oc3c(NS(=O)(=O)c4ccc(Cl)cc4)cccc3C(=O)N([C@@H](C)CO)C[C@H]2C)cc1`, the “activity change, negative = ATP decrease” value was 2.03%. Then `C[C@@H]1CN([C@@H](C)CO)C(=O)c2cccc(NC(=O)Nc3cccc4ccccc34)c2O[C@H]1CN(C)S(=O)(=O)c1cn(C)cn1`, with 2.81%. Then `COc1ccc(S(=O)(=O)N(C)C[C@@H]2Oc3ccc(NC(=O)Nc4cccc5ccccc45)cc3C(=O)N([C@@H](C)CO)C[C@H]2C)cc1`, with 4.91%.

For the compound `C[C@@H]1CN([C@@H](C)CO)C(=O)c2cccc(NC(=O)Nc3cccc4ccccc34)c2O[C@H]1CN(C)C(=O)Nc1ccc(C(F)(F)F)cc1`, the “activity change, negative = ATP decrease” value is -5.68% [at 23.5 µM].

As to `Cc1ccc(S(=O)(=O)N(C)C[C@@H]2Oc3c(NC(=O)Nc4ccc(F)cc4)cccc3C(=O)N([C@H](C)CO)C[C@H]2C)cc1`, the “activity change, negative = ATP decrease” value was 5.77%. The same measure for `C[C@@H]1CN([C@@H](C)CO)C(=O)c2cccc(NC(=O)Nc3cccc4ccccc34)c2O[C@H]1CN(C)C(=O)Nc1ccc(F)cc1`: 9.31%. For the compound `COc1ccc(S(=O)(=O)N(C)C[C@@H]2Oc3c(NC(=O)NC(C)C)cccc3C(=O)N([C@@H](C)CO)C[C@H]2C)cc1`, the “activity change, negative = ATP decrease” value is 1.96%.

Turning to `C[C@@H]1CN([C@@H](C)CO)C(=O)c2cccc(NC(=O)Nc3cccc4ccccc34)c2O[C@H]1CN(C)S(=O)(=O)c1ccc2c(c1)OCC2`, the “activity change, negative = ATP decrease” value was 7.13%. Then `COc1ccc(S(=O)(=O)Nc2cccc3c2O[C@@H](CN(C)S(=O)(=O)c2ccc(OC)cc2)[C@H](C)CN([C@@H](C)CO)C3=O)cc1`, with 0.616%.

As for `C[C@@H]1CN([C@@H](C)CO)C(=O)c2cccc(NC(=O)Nc3cccc4ccccc34)c2O[C@H]1CN(C)C(=O)Nc1ccccc1`, the “activity change, negative = ATP decrease” value is -6.04% [at 23.5 µM].

The values above are taken from PubChem BioAssay AID488864 (Broad Institute, 2010).
